# Phagocyt inh = blocks phagocytosis by macrophages. J774A.1 macrophage IgG-bead phagocytosis, imaging. inhibition, % at 5 µM. hit rate 0.07% among 110,000. AID 1029;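 active = inhibition above the mean of the plate negative controls plus 5 SD, cut at about 13% in these data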;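 note: phagocytic index as fraction of beads internalized from green versus red external bead signal; plate controls were DMSO negative control for no effect and cytochalasin-D positive control for full effect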
# Candida biofilm = kills Candida albicans biofilms. C. albicans biofilm + clotrimazole, Alamar Blue. inhibition, % at 6 µM. hit rate 0.14% among 85,000;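 active = inhibition above 20%; inactive = inhibition below 20%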;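 note: preformed 24 hr biofilms exposed to compound for 48 hr; 0% = biofilm without compound and 100% = blank killed by clotrimazole plus chlorhexidine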
# GALR2 blocker = antagonists of human galanin receptor 2 (GALR2) | inhibition, % at 4 µM | hit rate 0.39% among 140,000 | GALR2-expressing cells, antagonist mode | O43603; in the data active = inhibition above about 27%;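 note: cells stimulated with galanin 1-16 at roughly its EC80; 0% = agonist challenge control and 100% = basal control without agonist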
# Target sequence (O43603 whole entry, looked up): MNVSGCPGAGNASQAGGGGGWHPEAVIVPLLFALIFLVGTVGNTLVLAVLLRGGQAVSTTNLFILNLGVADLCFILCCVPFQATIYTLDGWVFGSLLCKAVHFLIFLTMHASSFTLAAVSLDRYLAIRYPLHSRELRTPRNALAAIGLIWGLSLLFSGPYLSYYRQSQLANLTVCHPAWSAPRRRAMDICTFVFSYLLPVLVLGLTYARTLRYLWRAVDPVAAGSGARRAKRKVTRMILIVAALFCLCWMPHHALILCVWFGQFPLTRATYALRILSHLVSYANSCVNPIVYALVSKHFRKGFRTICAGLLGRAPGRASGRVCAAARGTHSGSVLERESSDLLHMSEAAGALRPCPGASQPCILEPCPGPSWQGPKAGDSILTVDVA
# S1P2 agonist = agonists of human S1P2 receptor | O95136 | S1P2-expressing cell line, agonist reporter read-out | activation, % at 4.5 µM | hit rate 0.46% among 97,000 | AID 729; in the data active = activation above about 16%;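 note: 0% = vehicle low control and 100% = maximal reference agonist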
# GALR2 ag = GALR2 (human) receptor agonism; activation, % (concentration not given with the values); O43603; GALR2-expressing cells, agonist activation read-out; hit rate 0.48% among 140,000; in the data active = activation above about 5%, passing the limit was not always enough;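 note: 0% = vehicle buffer wells and 100% = reference agonist at full effect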
# S1P2 blocker = antagonists of human S1P2 receptor. O95136. cell-based S1P2 antagonist assay, inhibition at 5 uM. hit rate 0.21% among 97,000. AID 736. inhibition, % at 5 µM; in the data active = inhibition above about 45%;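 note: CRE beta-lactamase reporter cells expressing human S1P2 stimulated with S1P; 0% = agonist at EC80 alone and 100% = agonist plus reference antagonist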
# The depositor's hits bear a star; . = no result shown; [ ] = another dose, or the depositor's remark. Only some compounds are listed: those with a hit (about 1.3% of all), similar ones and a draw of the others.
SMILES,Phagocyt inh,Candida biofilm,GALR2 blocker,S1P2 agonist,GALR2 ag,S1P2 blocker
COC(=O)C1=C(SC)N(c2ccc(OC)cc2)C(c2ccccc2)CC1=O (stereo not drawn),4,.,-17,.,0,.
COc1cc2c(cc1OC)-c1cc(Nc3ccc4c(c3)OCCO4)nc(=O)n1CC2,0,3,-12,20*,-2,-51
Fc1cc(Br)ccc1Nc1nc2ccccc2n2nnnc12,.,4,7,.,6.1*,.
O=C(NCc1cccnc1)Nc1cccc(NC(=O)NCc2cccnc2)c1,90*,9,9,.,-1,.
CCOC(=O)c1cc(CC)sc1NC(=O)c1ccc(N2C(=O)CCC2=O)cc1,2,.,5,-4,-3,-17
COc1ccc(S(=O)(=O)NCc2cn3c(C)csc3n2)cc1F,-1,21*,2,-2,-3,-5
COc1cc2c(cc1OC)-c1cc(N3CCCc4ccccc43)nc(=O)n1CC2,3,3,-2,41*,0,-48
CCCCC1NC(=S)N(C2CCCCC2)C1=O (stereo not drawn),-3,.,1,.,7.1*,.
Cc1cccc(C2=NC(C(F)(F)F)(C(F)(F)F)c3c(n(-c4ccc(F)cc4)c(=O)[nH]c3=O)N2)c1,-5,.,0,.,-2,.
CC1CCC2(CC1)NC(CO)(CO)CO2 (stereo not drawn),.,7,5,-3,-3,10
O=C(O)CCN1C(=O)C2C3C=CC(C3)C2C1=O (stereo not drawn),1,0,0,0,-1,-34
CC(C)c1ccc2[nH]c(O)c(N=NC(=O)c3ccc(CSc4nncn4C)cc3)c2c1,-14,.,-1,.,5.1*,.
O=C(CN1CCN(c2ccccn2)CC1)Nc1ccc(F)cc1,1,5,-3,-4,-4,-4
Cc1ccccc1-n1c(=O)c(C#N)cc2c(=O)n3ccccc3nc21,-1,7,-56,63*,74*,-104
c1ccc(-n2nnnc2Sc2n[nH]c(-c3ccncc3)n2)cc1,-1,3,10,-5,-3,8
Cc1ccc(-c2nc(NC(=O)CSc3cc(C)c4ccccc4n3)ns2)cc1,.,.,7,.,-1,.
Cc1noc2ncnc(Sc3c(Cl)cccc3Cl)c12,0,0,20,-6,-3,48*
CCOc1c(Cl)cc(C2NC(=O)NC(C)=C2C(=O)NCc2ccccc2)cc1OC (stereo not drawn),-1,3,-11,-1,-1,3
CN1C(=O)C2(c3ccccc31)N(C)CC(c1ccccc1)C21SC(=S)N(Cc2ccco2)C1=O (stereo not drawn),.,-2,-11,-5,-2,-7
COc1cccc(CN2CCNC(=O)C2CC(=O)O)c1OC (stereo not drawn),.,11,-4,-3,-1,-1
O=C(NCC(=O)N1CCCC1C(=O)O)OC1CCCCC1 (stereo not drawn),-2,-3,5,-6,-3,4
COc1cc(-c2nnc3sc(C4CCCCC4)nn23)cc(OC)c1OC,0,.,-9,20*,2,-21
Cc1ccc(OCc2nnc(SCC(=O)Nc3nccs3)n2-c2ccccc2)cc1C,-2,5,-9,-2,-1,-16
Cn1c(-c2sc(=S)n(-c3ccccc3)c2N)nc2ccccc21,.,4,19,32*,-2,2
COc1ccc(C2NC(=O)CS2)cc1 (stereo not drawn),.,4,-2,-2,-3,-7
SMILES,Phagocyt inh,Candida biofilm,GALR2 blocker,S1P2 agonist,GALR2 ag,S1P2 blocker
COc1ccc(C2=Nn3c(nnc3-c3ccco3)SC2)cc1OC,.,1,-12,40*,-1,-40
Nc1nc2c3ccccc3nc(C3CC3)n2n1,-1,11,-10,24*,1,-67
O=S(=O)(NCCO)c1cccc2cccnc12,50*[artifact],6,-10,-5,-2,4
CCOC(=O)c1cc2c(=O)n3ccccc3nc2n(CCCOC)c1=NC(C)=O,.,2,-14,35*,13*,-56
C=CCn1c(=N)c(C(=O)NCCCOC)cc2c(=O)n3ccccc3nc21,-1,.,-3,30*,23*,-33
O=C(O)CCN1C(=O)C2CCCCC2C1=O (stereo not drawn),.,37*,6,-2,-1,-6
COc1ccc(OC)c(NC(=O)CSc2nnc(Cc3cccn3C)n2-c2ccc(F)cc2)c1,0,7,2,-5,-1,21
COc1ccccc1-c1cc(C(F)(F)F)nc(S(=O)(=O)CCCC(=O)O)n1,1,6,-9,-7,-2,-9
COC(=O)c1cn[nH]c1NC(=S)Nc1ccccc1C,.,.,-3,57*,0,-1
COC(=O)c1cn(NC(=O)c2cccc(N(C)C)c2)c(=O)c2ccccc12,0,.,-10,-3,-1,6
O=C(O)c1cc(S(=O)(=O)N2CCCCC2)sc1Cl,-4,.,1,.,1,.
COc1cccc(N2CCN(c3ncnc4c3cnn4-c3ccc(C)cc3C)CC2)c1,-1,14,2,-11,-4,66*
Cc1cc(C)n2cc(CSc3nnnn3-c3ccc(Cl)cc3)nc2n1,1,7,6,106*,-1,-5
CCCn1c(N)c(C(=O)CSc2nnnn2-c2ccc(O)cc2)c(=O)n(C)c1=O,2,83*,-7,0,-2,-12
Cc1cc(C)c(S(=O)(=O)c2ccccc2)c(OC(=O)c2c(Cl)cc(Cl)cc2Cl)n1,-2,13,-5,0,1,-6
O=C(Nc1ccncc1)Nc1ccccn1,-2,7,-8,-4,-1,13
Cn1cnnc1SCc1ccc(C(=O)O)cc1,-3,10,1,-5,-1,-6
CCCn1c(N)c(C(=O)CSc2nc3ccccc3n2CCC#N)c(=O)n(C)c1=O,0,5,5,26*,0,-12
Cn1c(=O)c2[nH]c(NCCCN3CCOCC3)nc2n(C)c1=O,1,-1,22,-2,0,10
C=CCn1c(=O)c(C#N)cc2c(=O)n3ccccc3nc21,-5,11,-31,60*,21*,-59
Cc1ccc(S(=O)(=O)c2c(N)n(/N=C/c3ccco3)c3nc4ccccc4nc23)cc1,0,3,-10,-5,-1,-9
Cc1cc(C)n(-c2nc(Nc3ccccc3C(F)(F)F)nc(-n3nc(C)cc3C)n2)n1,.,8,10,-7,-2,59*
Cc1ccc(OCc2nnc(SCC(=O)NCc3ccco3)n2C)cc1,.,9,-4,-4,-1,-11
O=C(Nc1nc2ccccc2s1)c1cc2c(s1)-c1ccccc1OC2,-1,11,-4,40*,3,-45
CCNC(=S)N/N=C/c1c(C)nn(-c2cccc(Cl)c2)c1Cl,-3,.,-12,.,3,.
CCOc1ccccc1N/C(=C(/C(Cl)=C(Cl)Cl)[N+](=O)[O-])n1cncn1,-1,3,6,-6,-2,-9
O=C1c2cccc3cccc(c23)C(=O)N1c1nccs1,1,11,-15,0,-1,12
CCCCCC(=O)NNC(=O)c1ccc(F)cc1,-6,.,-2,.,-2,.
CC(C)OCC1CC(CC(=O)NC(=S)Nc2cccc([N+](=O)[O-])c2)C(=O)O1 (stereo not drawn),.,8,-3,47*,-1,-2
